# Experimental data published in the supplement of paper PMC9694430.
# Tested on: LOC_OS01G63280-cb003
# Assay: thermal shift delta Tm vs DMSO control; higher = stronger stabilization (binding)
# Settings: 12.5 µM; protein concentration 2 µM
# Outline: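 Heating from 25°C to 95°C at 0.05°C/s, fluorescence was recorded for 19.5 μl wells of 2 μM E. coli-expressed, purified rice kinase domain in 100 mM potassium phosphate pH 7.5, 150 mM NaCl, 10% glycerol and 5 × SYPRO Orange with compound in DMSO. Boltzmann fits gave melting temperatures for this differential scanning fluorimetry assay. The shift reported is the mean of three replicates against the DMSO-only protein.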
# 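Also: purified Escherichia coli-expressed rice kinase domain construct.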
row,SMILES,thermal shift delta Tm
1,O=C1NC(=O)C(=Cc2ccc(-c3ccc(F)cc3)o2)S1 (stereo in doubt),0.52 °C
2,CONC(=O)c1ccccc1Nc1cc(Nc2cc(C)nn2C(C)C)ncc1Cl,0.5 °C
3,O=C(O)c1ccc2c3c1cccc3c(=O)n1c3ccccc3nc21,0.76 °C
4,OC1CCC(Oc2cccc3cnc(Nc4ccc5nc[nH]c5c4)nc23)CC1 (configuration not stated),4.52 °C
5,CN1CCN(Cc2ccc(-c3cnc4[nH]cc(-c5ccc6[nH]ccc6c5)c4c3)cc2)CC1,7.33 °C
6,Cc1cc(N2CCOCC2)cc2[nH]c(-c3c(NC[C@@H](O)c4cccc(Cl)c4)cc[nH]c3=O)nc12,1.68 °C
7,S=C(NCc1ccc2c(c1)OCO2)N1CCN(c2ncnc3c2oc2ccccc23)CC1 [Amuvatinib (MP-470)],0.5 °C
8,COc1cc2c(N3CCN(C(=O)Nc4ccc(OC(C)C)cc4)CC3)ncnc2cc1OCCCN1CCCCC1 [Tandutinib (MLN518)],0.12 °C
9,COc1cc(-c2cc(-c3ccc(N4CCNCC4)cc3)cnc2C)cc(OC)c1OC,-0.05 °C
10,O=C(Nc1ccc(OC(F)(F)F)cc1)c1sccc1NCc1ccnc2ccccc12,6.18 °C
11,Cc1nc2ccc(-n3ncc(C(=O)c4cc5ccccc5[nH]4)c3N)cc2[nH]1,1.52 °C
12,CC(C)n1ncnc1-c1cn2c(n1)-c1ccc(O[C@@H](C)C(N)=O)cc1OCC2,0.36 °C
13,O=C(O)[C@]1(Cc2cccc(Nc3nccs3)n2)CC[C@@H](Oc2cccc(Cl)c2F)CC1,0.43 °C
14,O=C(O)CCC(=O)Nc1ccc(Br)cn1 [Bikinin],0.52 °C
15,CCOc1cc2ncc(C#N)c(Nc3ccc(OCc4ccccn4)c(Cl)c3)c2cc1NC(=O)/C=C/CN(C)C [Neratinib (HKI-272)],1.02 °C
16,O=C(Nc1cccc(C(F)(F)F)c1)c1cccc2cc(Oc3cc(CO)ncn3)ccc12,2.3 °C
17,CC1(C)C=Cc2c(ccc3c2OC[C@@H](c2ccc(O)cc2O)C3)O1 [Glabridin],3.61 °C
18,COc1ccccc1-c1cc(Nc2cccc(CS(N)(=O)=O)c2)ncn1,0.28 °C
19,Cc1ccc(C(=O)Nc2ccc(Oc3cc4cnn(C)c4cc3-c3cn[nH]c3)c(F)c2)c(=O)n1-c1ccc(F)cc1,5.18 °C

row,SMILES,thermal shift delta Tm
1,CCS(=O)(=O)c1cccc(-c2cc(C(=O)NC3CCN(C)CC3)c(C)c3[nH]c4ncc(C)cc4c23)c1,-0.02 °C
2,CCc1cncnc1N1CCN(Cc2nc3ccc(C(F)(F)F)cc3[nH]2)CC1,0.19 °C
3,Cc1ccc(NC(=O)c2ccc(CN3CCN(C)CC3)cc2)cc1Nc1nccc(-c2cccnc2)n1 [Imatinib (STI571)],0.65 °C
4,CCn1c(=O)c(-c2ccc(Cl)cc2Cl)cc2cnc(Nc3ccc(N4CCNCC4)c(F)c3)nc21,5.95 °C
5,COc1cc(N2CCN(C)CC2)ccc1Nc1ncc2c(n1)N(C)c1ccccc1C(=O)N2,0.14 °C
6,CCn1c(-c2nonc2N)nc2cnc(Oc3cccc(NC(=O)c4ccc(OCCN5CCOCC5)cc4)c3)cc21,0.37 °C
7,O=C1Cc2c([nH]c3ccc(Br)cc23)-c2ccccc2N1 [Kenpaullone],3.38 °C
8,COC(=O)Nc1ccc(-c2nc(N3CCOCC3)c3cnn(C4CCN(C(=O)OC)CC4)c3n2)cc1,0.41 °C
9,Nc1ncc(-c2ccnc(Nc3ccncc3)n2)c(CC2CC2)n1,0.58 °C
10,C=CC(=O)Nc1ccc2ncnc(Nc3cccc(Br)c3)c2c1,-0.32 °C
11,COc1nccc(-c2c(-c3ccc(F)cc3)ncn2C2CCC(O)CC2)n1 (configuration not stated),0.44 °C
12,CC(C)Nc1cc(-c2c[nH]c(C(=O)N[C@H](CO)c3cccc(Cl)c3)c2)c(Cl)cn1,0.91 °C
13,CN1CCN(Cc2ccc(NC(=O)Nc3ccc(Oc4ccnc(N)n4)cc3)cc2C(F)(F)F)CC1,8.29 °C
14,O=C(NCCO)c1cccc(-c2cc(Nc3ccc(OC(F)(F)F)cc3)ncn2)c1,0.31 °C
15,CC(C)(O)CNc1ncc(-c2ccnc(Nc3ccnc(Cl)c3)n2)c(CC2CC2)n1,-0.09 °C
16,O=C1NC(=O)C(c2ccccc2[N+](=O)[O-])=C1Nc1ccc(O)c(Cl)c1,0.02 °C
17,CCOc1cc(N2CCC(O)CC2)ccc1Nc1ncc2c(n1)N(C)c1ccccc1C(=O)N2C,-0.13 °C
18,COc1ccc(-c2ccc3ncc4c(c3c2)n(-c2ccc(N3CCNCC3)c(C(F)(F)F)c2)c(=O)n4C)cn1,0.17 °C
